Peg3 promoter = reduces Peg3 promoter-driven luciferase expression in HeLa. HeLa PEG-Prom luciferase reporter, luminescence, overnight. inhibition, % at 20 µM. 360,000 compounds, 1.7% hits;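 active means inhibition of at least 50% at 20 µM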
CF NFkB inh = inhibitors of cystic fibrosis induced NF-kB. inhibition, % at 5 µM. AID 588850. KKLEB NF-kB-GFP reporter, PAF-induced, GFP fluorescence overnight. 360,000 compounds, 0.86% hits;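 active means at least 50% inhibition at 5 µM, scaled per plate between neutral and stimulator controls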;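 further: PAF is a Pseudomonas aeruginosa culture filtrate used as stimulus; plate controls were PAF-stimulated DMSO wells for no effect and unstimulated DMSO wells for full effect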
Shn3 inh set2 = reduces Shn3 3'UTR luciferase signal in osteoblasts | Clone20 osteoblast Shn3 3'UTR firefly luciferase, 24 h | inhibition, % at 12.5 µM | 360,000 compounds, 0.52% hits;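 active means mean inhibition of at least 75% with every replicate also reaching 75%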;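 further: 0% = median of neutral control wells and 100% = pilot-screen positive control compound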
KKLEB tox = counter-screen for CF NF-kB inhibitors: cytotoxicity; 360,000 compounds, 0.36% hits; activity change (cytotoxicity), % at 5 µM; KKLEB CF airway cells viability, ATPlite luminescence, overnight; hits give low values; cells stimulated with P. aeruginosa culture filtrate; AID 602141;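 active means corrected activity change at or below -50% at 5 µM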
HIF-2a block = inhibitors of HIF-2a; 786-0 RCC cells HIF-2a reporter, luciferase luminescence, overnight; inhibition, % at 18.8 µM; 360,000 compounds, 0.72% hits; AID 624352;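 active means inhibition of the luminescence signal of 40% or more relative to plate controls, in a single-dose primary screen at 18.75 µM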
CF NFkB inh conf = confirmation of cystic fibrosis induced NF-kB inhibitors; shares compounds with CF NFkB inh; KKLEB CF airway cells, PAF-induced NF-kB-GFP fluorescence, overnight; 1,300 compounds, 64% hits; inhibition, % at 5 µM; in the data active means inhibition above about 40%;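 further: stimulus PAF is a Pseudomonas aeruginosa filtrate and not platelet activating factor; plate controls were DMSO wells with stimulus for no effect and unstimulated DMSO wells for full effect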
* = called active by the depositor; . = no result shown. Only some compounds are listed: those with a hit (about 2.6% of all), similar ones and a draw of the others.

SMILES | Peg3 promoter | CF NFkB inh | Shn3 inh set2 | KKLEB tox | HIF-2a block | CF NFkB inh conf
COc1cc2oc(=O)cc(-c3ccc(-c4ccc(N(C)C)cc4)cc3)c2c(OC)c1OC | -59.3 | 52.1* | 9.6 | -27.8 | -29.5 | 66.3*
COc1ccc(CN(C(=O)CSc2nnc(-c3c[nH]c4ccccc34)o2)c2ccc(F)cc2)cc1OC | 107.0* | 62.9* | 80.3 | -8.0 | -175.9 | 67.8*
O=C(CSc1ccccc1)Nc1ccc(-c2nc3ccccc3[nH]2)cc1 | -196.0 | 7.1 | 11.9 | -11.9 | -125.1 | .
O=S(=O)(c1cccc2cnccc12)N1CCCNCC1 | -10.0 | 50.0* | 12.8 | -6.7 | 31.9 | 57.5*
CC(Sc1nc2ncc(Cl)cc2[nH]1)C(=O)Nc1ccccc1[N+](=O)[O-] (stereo unspecified) | 15.4 | 52.7* | -0.4 | -14.3 | 12.4 | 3.0
CN1/C(=C/C=C/c2n(C)c3cc([N+](=O)[O-])c([N+](=O)[O-])cc3[n+]2C)C(C)(C)c2ccccc21 | 37.5 | -7.9 | 35.8 | 9.5 | 31.2 | .
Cc1cccc(NC(=O)CSc2nc3c([nH]c4ccccc43)c(=O)n2C)c1 | 31.8 | -17.2 | 25.1 | -15.0 | 23.3 | .
Cc1nn2c(N3CCOCC3)cc(C(C)(C)C)nc2c1-c1ccccc1 | 4.6 | -0.5 | 5.5 | 7.6 | 12.6 | .
N#Cc1ccsc1NC(=O)c1ccc(Cl)c([N+](=O)[O-])c1 | -163.7 | 50.3* | -36.0 | -25.4 | -104.9 | 68.2*
CC(=O)Nc1ccc(C(=O)NNC(=O)c2cccc(C)c2)cc1 | -6.6 | -0.7 | -3.5 | 5.9 | -2.9 | .
CC(=O)Oc1c(Cl)cc(N(C(C)=O)S(=O)(=O)c2ccccc2)c2ccccc12 | 4.2 | 57.1* | 10.6 | -19.4 | 1.6 | 54.2*
CN(C)C(CNC(=O)C1CCN(S(=O)(=O)c2ccccc2)CC1)c1ccccc1 (stereo unspecified) | -3.9 | 71.2* | -7.3 | 29.8 | -7.2 | 0.0
CS(=O)(=O)n1nc(-c2ccc(Cl)cc2)nc1N | -25.7 | -5.7 | 1.7 | 4.2 | -52.7 | .
C=CCOc1c(OC)cc(/C=N/Nc2cccc(C(=O)O)c2)c(Br)c1Br | -141.2 | 62.2* | -30.3 | -36.3 | -199.4 | 67.4*
COc1ccc(S(=O)(=O)N(C(C)=O)c2ccc(OC(C)=O)c3ccccc23)cc1[N+](=O)[O-] | 16.9 | 79.4* | 9.7 | -17.1 | 13.7 | 102.2*
COc1cc(SC)ccc1C(=O)Nc1cccc(S(=O)(=O)NC2=NCCC2)c1 | -19.4 | 22.3 | 13.9 | -12.5 | -26.8 | .
CCOC(=O)Nc1ccc2c(c1)N(C(=O)CCN(CC)CC)c1ccccc1S2=O (stereo unspecified) | 57.8* | 90.9* | 1.2 | -29.5 | 27.9 | 42.8*
O=C(c1cccs1)N1C[C@@H](n2cc(C3CC3)nn2)[C@H](O)C[C@@H]1c1ccc(Cl)cc1 | 10.2 | -7.3 | -14.7 | -8.9 | -0.9 | .
COc1ccc(N2CC(C(=O)N[C@H](C(=O)NC(C)c3ccccc3)C(C)C)CC2=O)cc1 (stereo partly specified) | -3.5 | -1.9 | 10.6 | 5.9 | -2.8 | .
CCCCOC(=O)Nc1ccc(S(=O)(=O)Nc2nc(C)cc(C)n2)cc1 | 9.1 | 53.3* | 9.9 | 1.9 | 21.1 | 39.0
CN1CCN(C(=O)CCN2C(=O)/C(=C\c3ccc(F)cc3)SC2=S)CC1 | 14.9 | 7.3 | -75.5 | 12.2 | -17.4 | .
Cc1c(Cl)cccc1NC(=O)CSc1nc2ncc(Cl)cc2[nH]1 | 4.3 | 62.5* | 7.7 | -6.8 | -12.5 | 51.1*
CCOc1ccc(C2Nc3ccc4ccccc4c3-c3c2c(=O)oc2ccccc32)cc1 (stereo unspecified) | 46.8 | 13.2 | 10.4 | -25.2 | -9.9 | .
CCCC(=O)N1CCN(c2ccc(NC(=O)c3ccc([N+](=O)[O-])o3)cc2Cl)CC1 | 110.8* | 73.9* | 95.8* | -35.9 | 90.3* | 35.1
O=C(Cn1cnc2ccccc2c1=O)NC1CCS(=O)(=O)C1 (stereo unspecified) | 4.5 | -1.7 | 1.6 | 8.6 | 3.5 | .
SMILES | Peg3 promoter | CF NFkB inh | Shn3 inh set2 | KKLEB tox | HIF-2a block | CF NFkB inh conf
CC(=O)Nc1cc(-c2ccc(C(=O)N3CCOCC3)cc2)cn2c(-c3ccc(C(C)=O)cc3)cnc12 | 18.6 | -2.3 | 13.0 | 14.7 | 28.2 | .
O=C(Nc1ccc(Cl)c(Cl)c1)N[C@@H]1CC[C@@H](CCn2cc(C3CCCCC3)nn2)O[C@@H]1CO | . | . | . | . | 0.6 | .
Cc1ccc(NC(=O)c2cc(-c3ccccc3)n[nH]2)cc1 | -121.5 | 13.5 | -12.0 | 2.3 | -230.3 | .
O=[N+]([O-])c1cc([N+](=O)[O-])c2oc(-c3ccccc3)c(Br)c2c1O | 21.4 | 50.3* | 0.8 | -21.9 | -15.7 | 87.5*
Fc1cccc(Cl)c1/C=N/Nc1c(Cl)cncc1Cl | -60.4 | 52.8* | 0.9 | -12.6 | -94.6 | 67.0*
Cc1c(NC(=O)c2cc(-c3ccccc3)nc3ccccc23)c(=O)n(-c2ccccc2)n1C | 42.5 | 9.8 | 21.9 | -14.0 | 0.8 | .
